Source: PubChem
An excerpt weighted towards active compounds, which were near 2.4% of everything screened.
S2 tox: cell viability loss in ATXN counter-screen; S2 cells (HEK-293 line with an ATXN2-luciferase reporter) viability, CellTiter-Fluor protease fluorescence, 24 h; Potency, µM (series often up to 56.7 µM), most hits filed as cytotoxic; 0.49% of 400,000 active; AID 651635; note: nearly all actives have a fitted effect of over 40% in size
ATXN2 expr inh: reduces ATXN2 reporter expression in HEK-293 cells; Potency, µM (highest dose often 57 µM), without a hit: top-dose activity change, negative = inhibition, hits mostly inhibitors; HEK-293 ATXN2-luciferase reporter, luminescence, 24 h; 0.72% of 360,000 active; AID 1745845; note: % is set by controls: 0 for no effect and ±100 for the full control effect; nearly all actives have a fitted effect of over 55% in size
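ATXN2-luciferase reporter cells (luciferase flanked by upstream and downstream ATXN2 gene portions) were treated 24 h at 37 °C with compounds at up to 57 uM. SteadyGlo luminescence gave expression; GF-AFC fluorescence gave viability.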
HepG2 tox-1: counter-screen for TGF-b inhibitors: cytotoxicity in HepG2 cells; HepG2 CAGA-GFP viability, ATP luminescence, 18 h; Potency, µM (highest dose often 46.1 µM), inactives show top-dose activity change, negative = cytotoxicity, usual class: cytotoxic; 0.76% of 410,000 active; AID 588856
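CellTiter-Glo luminescence gave cytotoxicity after 18 hours at 37 degrees C. The cells were HepG2 CAGA-GFP in 1% FBS DMEM, stimulated with 500 pg/mL TGF-beta after compound addition. %Activity was normalised to no-cell wells (complete cell-killing) and DMSO (no toxicity), and curves were fitted and classified.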
Anesthetic bind: binds horse apoferritin like a general anesthetic | P02791 | apoferritin/1-aminoanthracene competitive binding, fluorescence | Potency, µM (titrated, usually from 77.5 µM), for inactives: at the top dose activity change, negative = displacement, most hits filed as inhibitors | 0.074% of 350,000 active; note: % is set by controls: 0 for no effect and ±100 for the full control effect; nearly all actives have a fitted effect of over 20% in size
Target sequence (P02791 2-175 limits assumed): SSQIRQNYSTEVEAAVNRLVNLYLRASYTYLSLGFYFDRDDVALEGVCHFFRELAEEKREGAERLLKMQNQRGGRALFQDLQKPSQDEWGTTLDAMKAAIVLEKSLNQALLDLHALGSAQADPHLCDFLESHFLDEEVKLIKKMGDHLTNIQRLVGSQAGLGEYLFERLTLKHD
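Read-out: endpoint 1-AMA fluorescence, excitation 380 nm and emission 535 nm, after compounds sit 10 min at room temperature with 10 uM horse-spleen apoferritin in 50% saturated 1-AMA/PBS. Values come from four-parameter Hill fits.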
TGFb SMAD3 inh: TGF-b pathway inhibition | HepG2 CAGA-GFP TGF-b/SMAD3 reporter, GFP fluorescence, 18 h; TGF-beta stimulated, 500 pg/mL final | Potency, µM (top dose mostly 46.1 µM), inactives show at the highest dose activity, negative = inhibition, most hits filed as inhibitors | 1.2% of 410,000 active | AID 588855; note: % is set by controls: 0 for no effect and ±100 for the full control effect; nearly all actives have a fitted effect of over 65% in size
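Inhibition was scored as loss of TGF-beta-induced (500 pg/mL final, 18 hours, 37 degrees C) GFP in HEPG2 cells carrying a CAGA-GFP reporter, in DMEM with 1% FBS. Well GFP was summed per cell; Activity was normalised to unstimulated and stimulated DMSO wells, then concentration-response fitting.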
TGFb confirm: confirmation of TGF-b signaling inhibitors in HepG2 reporter cells | shares compounds with TGFb SMAD3 inh | 63% of 1,600 active | AID 720534 | Potency, µM (top dose mostly 46.1 µM), inactives show at the top dose activity, negative = inhibition, most hits filed as inhibitors | HepG2 CAGA-GFP TGF-b reporter, GFP fluorescence, 18 h; cells stimulated with TGF-beta, 500 pg/mL; note: % is set by controls: 0 for no effect and ±100 for the full control effect; nearly all actives have a fitted effect of over 65% in size
HepG2 tox-2: toxic to HepG2 cells in TGF-b counterscreen; shares compounds with TGFb SMAD3 inh; HepG2 CAGA-GFP viability, ATP luminescence, 18 h; cells stimulated with TGF-beta, 500 pg/mL; Potency, µM (top dose mostly 46.1 µM), for the others: top-dose activity, negative = cytotoxicity, usual class: inhibitors; 27% of 1,600 active; AID 720535; note: % is set by controls: 0 for no effect and ±100 for the full control effect; nearly all actives have a fitted effect of over 70% in size
CCL64 TGFb inh: TGF-b inhibition, CCL64 orthogonal assay. shares compounds with TGFb SMAD3 inh. CCL64 CAGA-GFP reporter, TGF-b stimulated, GFP fluorescence, 18 h. Potency, µM (top dose mostly 46.1 µM), for the others: at the highest dose activity, negative = inhibition, hits mostly inhibitors. 41% of 1,600 active. AID 720536; note: nearly all actives have a fitted effect of over 65% in size
TGFb COP inh: validation of TGF-b inhibitors in HepG2 COP promoter reporter | HepG2 COP-GFP TGF-b reporter, GFP fluorescence, 18 h; cells stimulated by added recombinant TGF-beta | 3% of 1,600 active | shares compounds with TGFb SMAD3 inh | AID 720537 | Potency, µM (doses to about 46.1 µM), for inactives: at the highest dose activity, negative = inhibition, most hits filed as inhibitors; note: nearly all actives have a fitted effect of over 70% in size
* hit, by the source's call; i = inactive; ? = inconclusive; . = no result shown. Calls come from the whole dose curve; as a rule, active = well fitted curve in the direction sought with a large enough effect; inconclusive = small, poorly fitted or top-dose-only effect, or another doubt; inactive = no such curve, though single readings can be large; an effect the other way counts as inactive or inconclusive. Potency is the fitted concentration of half-maximal effect.

SMILES	S2 tox	ATXN2 expr inh	HepG2 tox-1	Anesthetic bind	TGFb SMAD3 inh	TGFb confirm	HepG2 tox-2	CCL64 TGFb inh	TGFb COP inh
CC(=O)N1CCN(c2ccc(NC(=S)NC(=O)COc3ccc(C(C)(C)C)cc3)cc2)CC1	i	-30%	-49%	-8%	?	4.6µM*	?	-11%	-1%
CCO[C@H]1OC(C(=O)Nc2ccccc2)=C[C@@H](c2ccc(C(F)(F)F)cc2)[C@@H]1CCCO	?	?	-19%	1%	14µM*	?	-29%	?	25%
CCOC(=O)C1=C[C@@H](C(C)(C)C)N(S(=O)(=O)c2ccc([N+](=O)[O-])cc2)[C@H]1c1ccccc1	i	-20%	-15%	.	?	?	-3%	?	-1%
CC(=O)Nc1ccccc1NC(=O)CN(C)S(=O)(=O)c1ccc(C)cc1	i	-1%	-5%	-3%	0%	.	.	.	.
COc1cccc2c1C(=O)c1c(O)c3c(c(O)c1C2=O)CC(O)(C(C)=O)CC3OC1CC(N(C)C)C(O)C(C)O1 (stereo not given)	?	?	-42%	.	0.79µM*	0.26µM*	0.33µM*	1µM*	?
C[C@]12c3[nH]c4ccc(Cl)cc4c3CCN1C(=O)[C@@H](CC(=O)NCCC1=CCCCC1)C[C@@H]2C(=O)N1CCOCC1	?	?	-26%	.	?	16µM*	-9%	?	2%
CCc1noc(C)c1C(=O)N1CCOc2ccc(CN3CCCC(C(=O)c4cccnc4)C3)cc2C1 (stereo not given)	i	.	.	.	.	.	.	.	.
CC(NC(=O)c1cc(F)ccc1F)c1nnc2n1CCN(Cc1ccco1)CC2 (stereo not given)	i	.	.	.	.	.	.	.	.
Cc1ccc(NCCC(=O)c2cccc([N+](=O)[O-])c2)cc1	i	10%	-73%	-1%	10µM*	23µM*	?	?	19%
COc1ccc2[nH]c3c(C)c4ccncc4c(C)c3c2c1	?	2µM*	11µM*	1%	3.5µM*	2.3µM*	4.1µM*	2.6µM*	?
CC(=O)N(C1=C(Cl)C(=O)c2ccccc2C1=O)C1CCCCC1	.	?	-89%	-12%	2.8µM*	3.3µM*	8.2µM*	4.6µM*	10µM*
O=C1NC[C@H](c2ccccc2)OC(=O)[C@H](Cc2ccc(F)cc2)CC/C=C/C[C@H]1CC(=O)N(CCO)Cc1ccccc1	?	0%	.	.	?	.	.	.	.
COc1cccc(-c2csc(NC3OC(=O)c4c3ccc(OC)c4OC)n2)c1 (stereo not given)	?	81%	-23%	-9%	11µM*	21µM*	-24%	?	22%
Cc1cccc(C)c1N(CC(O)Cn1c2ccccc2c2ccccc21)S(C)(=O)=O (stereo not given)	?	?	-69%	-10%	10µM*	23µM*	?	23µM*	63%
Cc1cc(N/N=C/c2ccc(F)cc2)nc(NCc2ccccc2)n1	i	37%	-53%	-5%	-5%	.	.	.	.
COc1cccc(CNC(=O)C(NS(=O)(=O)c2ccc3c(c2)oc(=O)n3C)C(C)C)c1 (stereo not given)	i	1%	-6%	6%	1%	.	.	.	.
Clc1ccccc1CN1CCN(/N=C/C=C/c2ccco2)CC1	?	2%	-32%	-14%	?	.	.	.	.
COc1ccc(NC(=O)NCCCN2CCN(c3ccccc3F)CC2)cc1	i	-11%	-6%	-1%	0%	.	.	.	.
Cn1nnnc1SC(C(=O)Nc1cccc(C(F)(F)F)c1)c1ccccc1 (stereo not given)	i	-13%	-4%	-9%	11µM*	?	-21%	?	4%
Cc1ccc(NC(=O)c2cc(S(=O)(=O)NCCC3=CCCCC3)ccc2F)cc1	?	-14%	-9%	?	11µM*	18µM*	?	26µM*	36%
CCc1ccc2oc(-c3ccc(C)c(NC(=O)COc4ccc(Cl)cc4)c3)nc2c1	.	.	-1%	.	-1%	.	.	.	.
CCS(=O)(=O)c1ncc(Cl)c(C(=O)NCc2ccccc2)n1	.	.	-108%	-2%	.	.	.	.	.
Cc1ccc(S(=O)(=O)Nc2cccc3c2O[C@H](CN(C)Cc2ccc(-c4ccccc4)cc2)[C@@H](C)CN([C@H](C)CO)C3=O)cc1	?	-23%	-23%	.	10µM*	16µM*	-4%	?	40%
COc1ccc(-c2cn[nH]c2-c2ccc(OCc3ccc([N+](=O)[O-])cc3)cc2O)cc1OC	i	.	-45%	-21%	8.9µM*	21µM*	?	?	23%
O=C(Nc1cccc(C(F)(F)F)c1)C1Cc2c(-c3ccc(Cl)cc3)ccnc2O1 (stereo not given)	?	-28%	-62%	.	8.9µM*	?	?	?	38%
SMILES	S2 tox	ATXN2 expr inh	HepG2 tox-1	Anesthetic bind	TGFb SMAD3 inh	TGFb confirm	HepG2 tox-2	CCL64 TGFb inh	TGFb COP inh
CCC(=O)NC(c1ccco1)c1cc(Cl)c2cccnc2c1O (stereo not given)	i	?	-12%	-15%	?	-30%	-25%	9.2µM*	16%
CC(=O)Nc1ccc(C(=O)CSc2ncn(-c3ccccc3)n2)cc1	i	29%	-22%	2%	2.8µM*	?	-4%	3%	-3%
O=C(NCc1ccc2c(c1)OCO2)C(=O)NCC1OCCN1S(=O)(=O)c1ccccc1 (stereo not given)	i	-9%	2%	.	?	.	.	.	.
N#CC(c1ccc(Cl)cc1)c1ccc2c(C(F)(F)F)cc(C(F)(F)F)nc2n1 (stereo not given)	2µM*	0.71µM*	-38%	?	3.5µM*	5.2µM*	6.5µM*	1.5µM*	103%
CN(C)C(=O)c1cccc(-c2cc(NC=O)c3ncc(-c4ccc(F)cc4)n3c2)c1	i	0%	-15%	.	8.9µM*	5.2µM*	-13%	?	17%
Cc1sc2ncnc(N3CCC(C(=O)N(C)CC(=O)Nc4ccc(Cl)c(C(F)(F)F)c4)CC3)c2c1C	?	?	-8%	.	11µM*	5.2µM*	?	9.2µM*	59%
NC(=O)CC(NC(=O)Cc1cccc2ccccc12)c1ccc(N2CCCCCC2)c([N+](=O)[O-])c1 (stereo not given)	?	-12%	-17%	?	-28%	.	.	.	.
